High-throughput results deposited in PubChem BioAssay by several laboratories.
Only some compounds are listed: those with a hit (about 4.1% of all), similar ones and a draw of the others.
MazF activator: MazEF (E. coli) toxin RNase activation; activation, % at 20 µM; FAM/BHQ RNA-DNA oligo cleavage fluorescence, 5 h; P0AE70; AID 504720; 350,000 tested, 0.32% active; in the data active means activation above about 50%
Target sequence (P0AE70 whole entry, looked up): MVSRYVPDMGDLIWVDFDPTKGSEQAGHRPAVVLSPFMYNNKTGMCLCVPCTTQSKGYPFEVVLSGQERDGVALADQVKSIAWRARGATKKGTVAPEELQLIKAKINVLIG
VHR inh abs: inhibitors of human VHR1 phosphatase (DUSP3). P51452. recombinant VHR phosphatase, pNPP absorbance. inhibition, % at 13.3 µM. 290,000 tested, 0.52% active. AID 1654; in the data active means inhibition above about 50%
Target sequence (P51452 whole entry, looked up): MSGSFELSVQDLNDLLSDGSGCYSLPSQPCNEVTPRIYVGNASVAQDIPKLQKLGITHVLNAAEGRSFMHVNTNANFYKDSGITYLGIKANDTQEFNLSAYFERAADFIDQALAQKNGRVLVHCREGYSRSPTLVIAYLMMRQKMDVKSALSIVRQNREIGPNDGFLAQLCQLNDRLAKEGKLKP
BoNT-F LC inh: BoNT F light chain protease inhibition; Multiplex microsphere protease cleavage assay, flow cytometry; inhibition, % at 10 µM; 360,000 tested, 0.22% active; in the data active means inhibition above about 35%, passing the limit was not always enough; inconclusive means no clear call, values can overlap the other calls
Bead autofluor: flagged as autofluorescent in microsphere protease counterscreen; compound autofluorescence counterscreen, microsphere flow cytometry; hits give high values; fluorescence intensity (concentration not given with the values); 360,000 tested, 3.1% active; AID 624483; in the data active means fluorescence intensity above about 16000; inconclusive means no clear call, values can overlap the other calls
Anthrax LF inh2: blocks Bacillus anthracis lethal factor protease | P15917 | multiplex microsphere protease cleavage assay, LF | inhibition, % at 10 µM | 360,000 tested, 0.12% active
BoNT-A LC inh2: blocks Botulinum neurotoxin A light chain protease. multiplex microsphere protease substrate cleavage, flow cytometry. inhibition, % at 10 µM. AID 588499. 360,000 tested, 0.17% active
A number is an active result; . = inactive; ? = inconclusive; / = no result given. Unless noted, no stated cut-off is given here; in the data, active means inhibition above about 30%; inconclusive means no clear call, values can overlap the other calls; inactive means below that.

SMILES	MazF activator	VHR inh abs	BoNT-F LC inh	Bead autofluor	Anthrax LF inh2	BoNT-A LC inh2
COC(=O)c1c(NC(=O)c2ccoc2C)sc2c1CCC2	.	.	.	.	.	.
COC(=O)[C@@]1(Cc2ccccc2)[C@H]2C(=O)N(C)C(=O)[C@H]2[C@H]2CN=C(SCc3ccc(C#N)cc3)N21	.	/	.	.	.	.
COc1cc2nc(C3CC3)n(NC(=O)c3ccc(F)cc3)c(=O)c2cc1OC	.	.	.	24457	.	?
CCN1C(=O)/C(=C2\C=Cc3ccccc3N2CC)SC1=S	.	.	.	.	.	.
Cc1ccc(CN2CC34C=CC(O3)C(C(=O)NCc3ccc5c(c3)OCO5)C4C2=O)cc1 (stereo not drawn)	.	.	.	.	.	.
CCOC(=O)c1c(C)[nH]c(C(=O)CN2CCOCC2)c1C	.	.	.	23350	.	.
CC(=O)N1CCN(C(=O)c2cc3ccccc3o2)CC1	.	.	.	.	.	.
CCOc1ccc(CCNC(=O)CS(=O)Cc2nc(-c3ccc(C)cc3)oc2C)cc1OCC (stereo not drawn)	.	.	/	/	/	/
Cc1ccc(NC(=O)CN(C)C(=O)c2cccc(S(=O)(=O)NCc3ccccc3)c2)cc1	.	/	/	/	/	/
C/C(=N\NC(=S)NCCc1ccccc1)c1cccs1	.	.	.	.	.	.
O=C(COC(=O)c1cccc(S(=O)(=O)N2CCOCC2)c1)NC1CCCCC1	.	/	.	.	.	.
Cc1cc(NC(=O)Cn2nnc3sc4c(c3c2=O)CCCC4)no1	.	.	.	17027	.	.
Cc1cc(NC(=O)C(C)Sc2nc(-c3ccccc3)cc(=O)[nH]2)no1 (stereo not drawn)	.	.	.	.	.	.
COc1cccc(Cn2c(=O)oc3ccccc32)c1	.	52.6	.	.	.	.
COc1cccc(-c2nnc(SCC(=O)Nc3ccc(OC)c(OC)c3)n2N)c1	.	.	.	23134	.	.
O=C(Cn1nc(-c2ccccc2)ccc1=O)Nc1ccc(N2CCN(C(=O)c3ccccc3)CC2)cc1	.	.	.	22910	.	.
O=C(COC(=O)CCC1CCCC1)Nc1ccc(Cl)cn1	.	.	.	17161	.	.
Cc1cc(C)c(-c2cc(C(F)(F)F)no2)c(=O)[nH]1	.	.	.	17034	.	?
O=[N+]([O-])c1cccnc1N1CCCCC1	.	.	.	22095	.	.
COc1cccc(-c2cnc3c(NC(C)=O)cc(-c4cccc(C(=O)NCCO)c4)cn23)c1	/	/	.	.	.	.
CCCOc1ccc(C(=O)c2nc3c(n2O)CCCCC3)cc1	.	.	.	23225	.	.
O=C(Nc1cccc(C(F)(F)F)c1)c1cc2c(=O)c3ccccc3oc2nc1C(F)(F)F	.	.	.	23568	.	?
COc1ccc(/C=C2\SC(=S)N(CCCC(=O)Nc3ccccn3)C2=O)cc1OC	.	.	.	.	.	39.0
CN1CCC(N(C)C(=O)c2ccc(Cl)c(S(=O)(=O)Nc3cc(Cl)ccc3Cl)c2)CC1	.	/	.	.	.	.
COc1ccc(-c2ccc(SCC(=O)N3CC(=O)Nc4ccccc43)nn2)cc1	.	.	.	.	.	.
SMILES	MazF activator	VHR inh abs	BoNT-F LC inh	Bead autofluor	Anthrax LF inh2	BoNT-A LC inh2
O=C(Nc1ccc(S(=O)(=O)N2CCCCC2)cc1)C1CCCO1 (stereo not drawn)	.	.	.	.	.	.
O=C(NC(c1ccc(Cl)cc1)c1cccnc1)C1CCN(CCOc2ccc(Cl)cc2Cl)CC1 (stereo not drawn)	/	/	.	.	.	.
Fc1ccc(-c2nnc(Cc3nnc(-c4ccc(F)cc4)o3)o2)cc1	.	.	.	22771	.	.
Cc1ccc(C(=O)Nc2cc(=O)n(C)c(=O)n2C)o1	.	.	.	22513	.	?
CC(=O)Nc1cccc(NC(=O)CS(=O)(=O)c2cn(CC(=O)N3CCOCC3)c3ccccc23)c1	.	.	.	.	.	.
CON=C1CCN(c2ncc(C(F)(F)F)cc2Cl)CC1	.	.	.	19907	.	?
CCOc1ccc(/C=C2/C(=N)N3OC(C)=CC3=NC2=O)cc1OC	.	.	.	.	.	.
CCCc1nnc(SCC(=O)Nc2cccc(Cl)c2Cl)o1	.	.	.	.	.	.
Cc1c(N2C(=O)CS/C2=N\N=C\c2ccccc2O)c(=O)n(-c2ccccc2)n1C	.	.	.	16255	.	?
O=C(COc1ccc(F)cc1Br)NCc1ccccn1	.	.	.	.	.	.
O=C(OCn1ncc(Cl)c(Cl)c1=O)c1ccccc1Cl	.	.	.	16218	.	.
